Assay results published in PubChem BioAssay AID1159580 (chemical genetic matrix, 2015).
Values joined by “and” are separate entries in the source; they are usually repeats but may differ in a detail not shown here. Identical values can stand only once. Among all 5,500 compounds or so, about 2,000 (36%) were called active. Not shown: some 18% with an inconclusive outcome. No stated cut-off is given here; in the data, active means normalized growth mostly below about 0.91 (no sharp cut-off); inconclusive means no clear call, values can overlap the other calls; inactive means mostly above about 0.92. Some of the results follow.

Test: chemical genetic growth profiling, strain panel (AID 1159580);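 further: tested at 20 µM; growth read once vehicle control cultures reached saturation at 30 °C; 1 = growth at the plate median or of vehicle wells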
Conditions: S. cerevisiae deletion strains, growth OD

Measured: normalized growth

C[C@]12CCC3c4ccc(O)cc4CCC3C1C[C@@H](O)[C@@H]2O (some centres undefined)
inactive: locus YAL013W, strain DEP1, stronger effect = lower value 0.994 | locus YAL021C, strain ccr4, stronger effect = lower value 1.01 | locus YAL026C, strain drs2, stronger effect = lower value 1 | locus YAL030W, strain snc1, stronger effect = lower value 1.02 | locus YBL061C, strain skt5, stronger effect = lower value 1.02 | locus YBR009C, strain hhf1, stronger effect = lower value 1.02 | locus YBR021W, strain FUR4, stronger effect = lower value 1.01 | locus YBR023C, strain chs3, stronger effect = lower value 1.03 | locus YBR171W, strain sec66, stronger effect = lower value 1.02 | locus YBR229C, strain ROT2, stronger effect = lower value 0.962 | locus YBR231C, strain swc5, stronger effect = lower value 0.988 | locus YBR279W, strain paf1, stronger effect = lower value 1.04 | locus YCL011C, strain gbp2, stronger effect = lower value 1.05 | locus YCL016C, strain dcc1, stronger effect = lower value 1.05 | locus YCL029C, strain bik1, stronger effect = lower value 0.984 | locus YCL061C, strain MRC1, stronger effect = lower value 1.03 | locus YCL069W, strain vba3, stronger effect = lower value 1.01 | locus YCR088W, strain abp1, stronger effect = lower value 1.01 | locus YDL005C, strain med2, stronger effect = lower value 1.02 | locus YDL035C, strain GPR1, stronger effect = lower value 0.969 | locus YDL040C, strain nat1, stronger effect = lower value 1.01 | locus YDL074C, strain BRE1, stronger effect = lower value 0.951 | locus YDL101C, strain DUN1, stronger effect = lower value 0.997 | locus YDL185W, strain tfp1, stronger effect = lower value 0.974 | locus YDL192W, strain arf1, stronger effect = lower value 0.985 | locus YDR001C, strain nth1, stronger effect = lower value 1.01 | locus YDR069C, strain doa4, stronger effect = lower value 1 | locus YDR101C, strain arx1, stronger effect = lower value 0.945 | locus YDR137W, strain rgp1, stronger effect = lower value 1.06 | locus YDR150W, strain NUM1, stronger effect = lower value 0.989 | locus YDR159W, strain sac3, stronger effect = lower value 0.979 | locus YDR162C, strain NBP2, stronger effect = lower value 0.968 | locus YDR195W, strain ref2 0.999 | locus YDR297W, strain sur2, stronger effect = lower value 1.03 | locus YDR318W, strain mcm21, stronger effect = lower value 1 | locus YDR334W, strain swr1, stronger effect = lower value 1.02 | locus YDR335W, strain msn5, stronger effect = lower value 1.02 | locus YDR388W, stronger effect = lower value 0.982 | locus YDR392W, strain spt3, stronger effect = lower value 1.01 | locus YDR502C, strain sam2, stronger effect = lower value 0.993 | locus YEL003W, strain gim4, stronger effect = lower value 0.994 | locus YEL037C, strain rad23, stronger effect = lower value 1.01 | locus YEL061C, strain CIN8 (second series), stronger effect = lower value 1.01 | locus YEL061C, strain CIN8, stronger effect = lower value 0.997 | locus YER015W, strain faa2, stronger effect = lower value 1.02 | locus YER016W, strain bim1, stronger effect = lower value 1 | locus YER110C, stronger effect = lower value 0.983 | locus YER111C, strain swi4, stronger effect = lower value 1.03 | locus YER155C, strain BEM2 (second series), stronger effect = lower value 1.02 | locus YER155C, strain BEM2, stronger effect = lower value 0.993 | locus YER167W, strain BCK2, stronger effect = lower value 1 | locus YFR010W, strain ubp6, stronger effect = lower value 1.01 | locus YGL078C, strain dbp3, stronger effect = lower value 0.995 | locus YGL086W, strain mad1, stronger effect = lower value 0.971 | locus YGL167C, strain pmr1, stronger effect = lower value 1.03 | locus YGL173C, strain kem1, stronger effect = lower value 1.01 | locus YGL227W, strain vid30, stronger effect = lower value 1.02 | locus YGL240W, strain doc1, stronger effect = lower value 1.03 | locus YGL248W, strain PDE1, stronger effect = lower value 0.988 | locus YGL253W, strain hxk2, stronger effect = lower value 1 | locus YGR135W, strain pre9, stronger effect = lower value 1.07 | locus YGR252W, strain gcn5, stronger effect = lower value 1.07 | locus YHR013C, strain ard1, stronger effect = lower value 1.05 | locus YHR027C, strain rpn1, stronger effect = lower value 1.02 | locus YHR030C, strain SLT2, stronger effect = lower value 0.993 and 1.01 | locus YHR079C, strain IRE1 (second series), stronger effect = lower value 0.987 | locus YHR079C, strain IRE1, stronger effect = lower value 0.992 | locus YHR094C, strain hxt1, stronger effect = lower value 0.984 | locus YHR129C, strain ARP1, stronger effect = lower value 0.994 | locus YHR142W, strain chs7, stronger effect = lower value 1.02 | locus YHR200W, strain rpn10, stronger effect = lower value 1 | locus YIL066C, strain RNR3, stronger effect = lower value 0.977 | locus YIL073C, strain SPO22, stronger effect = lower value 0.991 | locus YIL125W, strain kgd1, stronger effect = lower value 0.985 | locus YIR030C, strain dcg1, stronger effect = lower value 0.994 | locus YJL092W, strain hpr5, stronger effect = lower value 1.02 | locus YJL095W, strain BCK1 (second series), stronger effect = lower value 1.02 | locus YJL095W, strain BCK1, stronger effect = lower value 1 and 0.994 | locus YJL115W, strain asf1, stronger effect = lower value 1.02 | locus YJL129C, strain trk1, stronger effect = lower value 1.03 | locus YJL134W, strain LCB3, stronger effect = lower value 0.989 | locus YJL154C, strain vps35, stronger effect = lower value 1.01 | locus YJL164C, strain tpk1, stronger effect = lower value 1.01 | locus YJL166W, strain qcr8, stronger effect = lower value 1.05 | locus YJL168C, strain set2, stronger effect = lower value 1.01 | locus YJL187C, strain SWE1 (second series), stronger effect = lower value 0.996 | locus YJL187C, strain SWE1, stronger effect = lower value 1.04 | locus YJR043C, strain POL32, stronger effect = lower value 0.976 | locus YJR066W, strain TOR1, stronger effect = lower value 0.97 | locus YJR075W, strain HOC1, stronger effect = lower value 0.992 | locus YKL009W, strain mrt4, stronger effect = lower value 0.973 | locus YKL068W, stronger effect = lower value 0.986 | locus YKL085W, strain MDH1 (second series), stronger effect = lower value 1.01 | locus YKL085W, strain MDH1, stronger effect = lower value 1.01 | locus YKL160W, strain elf1, stronger effect = lower value 1.05 | locus YKR001C, strain vps1, stronger effect = lower value 0.972 | locus YKR026C, strain gcn3, stronger effect = lower value 1.02 | locus YKR091W, strain srl3, stronger effect = lower value 1.02 | locus YLL001W, strain dnm1, stronger effect = lower value 1.05 | locus YLL026W, stronger effect = lower value 1.02 | locus YLL041C, strain sdh2, stronger effect = lower value 1.01 | locus YLR027C, strain aat2, stronger effect = lower value 1.01 | locus YLR039C, strain RIC1, stronger effect = lower value 1.03 | locus YLR058C, strain SHM2, stronger effect = lower value 0.977 | locus YLR102C, strain apc9, stronger effect = lower value 0.996 | locus YLR113W, strain HOG1, stronger effect = lower value 0.97 | locus YLR221C, strain rsa3, stronger effect = lower value 1.05 | locus YLR258W, strain gsy2, stronger effect = lower value 1.01 | locus YLR262C, strain YPT6 (second series), stronger effect = lower value 1.04 | locus YLR262C, strain YPT6, stronger effect = lower value 0.925 | locus YLR268W, strain sec22, stronger effect = lower value 0.987 | locus YLR320W, strain mms22, stronger effect = lower value 1.07 | locus YLR330W, strain CHS5, stronger effect = lower value 0.984 | locus YLR342W, strain FKS1 (second series), stronger effect = lower value 0.999 | locus YLR342W, strain FKS1, stronger effect = lower value 1.02 | locus YLR357W, strain rsc2, stronger effect = lower value 1.03 | locus YLR370C, strain arc18, stronger effect = lower value 1.02 | locus YLR371W, strain rom2, stronger effect = lower value 1.01 | locus YLR384C, strain iki3, stronger effect = lower value 1.02 | locus YLR418C, strain cdc73, stronger effect = lower value 1.02 | locus YML016C, strain PPZ1, stronger effect = lower value 0.989 | locus YML032C, strain rad52, stronger effect = lower value 0.967 | locus YML120C, strain ndi1, stronger effect = lower value 1.04 | locus YML124C, strain tub3, stronger effect = lower value 0.996 | locus YMR058W, strain fet3, stronger effect = lower value 1.01 | locus YMR078C, strain ctf18, stronger effect = lower value 0.991 | locus YMR125W, strain sto1, stronger effect = lower value 1.02 | locus YMR129W, stronger effect = lower value 1 | locus YMR205C, strain PFK2, stronger effect = lower value 1.04 | locus YMR223W, strain ubp8, stronger effect = lower value 1.02 | locus YMR231W, strain pep5, stronger effect = lower value 1.02 | locus YMR307W, strain GAS1, stronger effect = lower value 0.954 | locus YNL067W, strain RPL9B, stronger effect = lower value 0.994 | locus YNL071W, strain lat1, stronger effect = lower value 1.02 | locus YNL153C, strain GIM3, stronger effect = lower value 0.976 | locus YNL183C, strain NPR1, stronger effect = lower value 0.962 | locus YNL209W, strain ssb2, stronger effect = lower value 1.03 | locus YNL233W, strain BNI4, stronger effect = lower value 0.987 | locus YNL248C, strain rpa49, stronger effect = lower value 1.05 | locus YNL250W, strain rad50, stronger effect = lower value 0.987 | locus YNL271C, strain bni1, stronger effect = lower value 0.991 | locus YNL298W, strain CLA4, stronger effect = lower value 0.99 | locus YNL307C, strain MCK1, stronger effect = lower value 0.999 | locus YNL322C, strain KRE1 (second series), stronger effect = lower value 1.05 | locus YNR049C, strain mso1, stronger effect = lower value 1.02 | locus YNR052C, strain pop2, stronger effect = lower value 0.982 | locus YOL012C, strain htz1 1.25 | locus YOL147C, strain pex11, stronger effect = lower value 0.993 | locus YOR001W, strain rrp6, stronger effect = lower value 0.998 | locus YOR061W, strain CKA2, stronger effect = lower value 0.973 | locus YOR069W, strain VPS5, stronger effect = lower value 0.997 | locus YOR070C, strain gyp1, stronger effect = lower value 1.02 | locus YOR080W, strain dia2, stronger effect = lower value 1.02 | locus YOR083W, strain WHI5, stronger effect = lower value 1.06 | locus YOR106W, strain vam3, stronger effect = lower value 1.03 | locus YOR136W, strain idh2, stronger effect = lower value 0.987 | locus YOR144C, strain elg1, stronger effect = lower value 0.993 | locus YOR184W, strain ser1, stronger effect = lower value 1 | locus YOR231W, strain MKK1, stronger effect = lower value 0.972 | locus YOR265W, strain rbl2, stronger effect = lower value 1.02 | locus YOR270C, strain vph1, stronger effect = lower value 1.04 | locus YOR290C, strain snf2, stronger effect = lower value 0.975 | locus YOR316C, strain cot1, stronger effect = lower value 0.985 | locus YPL051W, strain arl3, stronger effect = lower value 1.02 | locus YPL078C, strain atp4, stronger effect = lower value 1.05 | locus YPL106C, strain sse1, stronger effect = lower value 1.06 | locus YPL240C, strain hsp82, stronger effect = lower value 1.03 | locus YPL241C, strain CIN2, stronger effect = lower value 0.989 | locus YPL256C, strain CLN2, stronger effect = lower value 1 | locus YPR119W, strain clb2, stronger effect = lower value 0.989 | locus YPR141C, strain kar3, stronger effect = lower value 0.989 | locus YPR163C, strain tif3, stronger effect = lower value 0.996 | locus YPR167C, strain met16, stronger effect = lower value 0.999 | strain wtn01, stronger effect = lower value 1.01
